# Compound activity: PubChem, National Center for Advancing Translational Sciences (NCATS)
# In the library only some 2.4% were active in any assay of this set; here they are far more common.
# D2 ag-1 = HTS Assay for Allosteric Agonists of the Human D2 Dopamine Receptor: Primary Screen for Agonists | activation, % at 2 µM | D(2) dopamine receptor (Homo sapiens), P14416 | hit rate 0.53% among 340,000 | HEK293 T-REx D2 cells, calcium flux agonist mode;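 active = activation over 3 SD above normal in the single-dose calcium agonist read, cut at about 30% in these data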; note: 0% is about no effect
#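 Agonism is scored from calcium flux in a force-coupled, inducible HEK293 cell line expressing D2, read kinetically for 180 s after compound addition against dopamine controls.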
# D2 PAM-1 = HTS Assay for Positive Allosteric Modulators of the Human D2 Dopamine Receptor: Primary Screen for Potentiators | D(2) dopamine receptor (Homo sapiens), P14416 | HEK293 T-REx D2, calcium flux, EC20 dopamine potentiation | potentiation, % at 10 µM | hit rate 0.34% among 340,000;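 active = potentiation over 3 SD above the plate norm, cut at about 30% in these data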; note: 0% is about no effect
#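 Potentiation of an EC20 dopamine calcium response measured kinetically over 180 s, after a preceding 180 s compound-only read flagging agonists. Cells: inducible Hek293 Trex D2 line, 4000/well, cultured overnight at 30 C before dye loading.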
# D2 ag-2 = Beta-Arrestin HTS for Positive Allosteric Modulators of the Human D2 Dopamine Receptor: Agonists | D(2) dopamine receptor (Homo sapiens), P14416 | DiscoveRx PathHunter D2 beta-arrestin, luminescence, 90 min; 100% = 57 uM dopamine signal | activation, % (test concentration not listed) | hit rate 0.084% among 360,000 | AID 624465, 2012; in the data active = activation above about 40%; inconclusive = between about 15% and that limit
#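 DiscoveRx PathHunter D2 beta-arrestin cells (2,100/well) attached overnight, then compound-stimulated 90 min at 37 C in HBSS/10 mM HEPES/0.1% Tween-20 buffer; beta-galactosidase complementation read by luminescence after 1 h at ambient temperature. Dopamine 57 uM final (EC100) as control.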
# D2 PAM-2 = Beta-Arrestin HTS for Positive Allosteric Modulators of the Human D2 Dopamine Receptor: Potentiators. potentiation, % (concentration not given with the values). hit rate 0.23% among 360,000. DiscoveRx D2 beta-arrestin cells, luminescence, 90 min; 100% = 57 uM dopamine signal. AID 624464, 2012; in the data active = potentiation above about 50%; inconclusive = mostly about 30% to 49%
#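 PathHunter D2 cells, attached overnight at 37 deg C, received compound in DMSO plus dopamine at EC20 (50 nM final) for 90 min at 37 deg C. Beta-arrestin recruitment was read as luminescence after 1 h with detection reagent at ambient temperature.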
# D2 antagonist = HTS Assay for Allosteric Antagonists of the Human D2 Dopamine Receptor: Primary Screen for Antagonists; D(2) dopamine receptor (Homo sapiens), P14416; inhibition, % at 10 µM; hit rate 2% among 340,000; AID 485344, 2010; HEK293 TREx D2 cells, calcium flux, dopamine EC80; in the data active = inhibition above about 30%; inactive = below that, where a call was filed; note: 0% is about no effect
#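 HEK293 T-REx D2 cells, tet-induced, calcium dye no-wash. Cpd pintool add, 180 s kinetic, then EC80 DA, 180 s kinetic. Ca flux read.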
# D3 arrestin ag = qHTS of D3 Dopamine Receptor Agonist: D3 Dopamine Receptor B-arrestin Agonist Confirmatory Assay; shares compounds with D2 ag-1; DiscoveRx D3 beta-arrestin cells, luminescence, 90 min; Potency, µM (series often up to 76.9 µM), for the others: top-dose activation, actives largely listed as activators; hit rate 4% among 2,300;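 note: potency is the fitted concentration of half-maximal effect; 100% = dopamine control response; nearly all actives have a fitted effect of over 70% in size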
# Target sequence (P35462 whole entry, looked up): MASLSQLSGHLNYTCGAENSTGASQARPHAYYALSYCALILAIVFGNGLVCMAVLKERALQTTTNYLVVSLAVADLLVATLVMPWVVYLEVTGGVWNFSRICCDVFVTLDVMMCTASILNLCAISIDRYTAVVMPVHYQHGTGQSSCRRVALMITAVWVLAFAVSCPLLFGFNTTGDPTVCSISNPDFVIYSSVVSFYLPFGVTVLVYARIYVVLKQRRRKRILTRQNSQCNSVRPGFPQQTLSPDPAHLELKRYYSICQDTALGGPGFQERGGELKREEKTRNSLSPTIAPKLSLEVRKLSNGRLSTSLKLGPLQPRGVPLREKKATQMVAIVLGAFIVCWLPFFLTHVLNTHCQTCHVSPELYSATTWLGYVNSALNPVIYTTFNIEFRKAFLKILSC
# D2 ag-3 = qHTS of D3 Dopamine Receptor Agonist: D2 Dopamine Receptor B-arrestin Agonist Counterscreen. shares compounds with D2 ag-1. DiscoveRx PathHunter D2 beta-arrestin, luminescence, 90 min; response scale: percent relative to full dopamine signal. Potency, µM (highest dose often 76.9 µM), inactives show at the highest dose activation, hits mostly activators. hit rate 5.9% among 2,300. AID 720507, 2013; note: potency is the fitted concentration of half-maximal effect; % of control where 0% means no effect; nearly all actives have a fitted effect of over 70% in size
# * hit, by the source's call; ? = inconclusive; . = no result shown. Unless noted, calls come from the whole dose curve; as a rule, active = well fitted activation curve with a large enough effect; inconclusive = small, poorly fitted or top-dose-only effect; inactive = flat fitted curve, though single readings scatter.
SMILES,D2 ag-1,D2 PAM-1,D2 ag-2,D2 PAM-2,D2 antagonist,D3 arrestin ag,D2 ag-3
Cc1ccc(C(=O)O/N=C(\N)Cc2cccs2)cc1[N+](=O)[O-],-0.1,11.4,?,29.0,5.1,.,.
Cc1ccc2ncccc2c1,0.4,5.7,-0.8,-8.2,-6.7,.,.
CCS(=O)(=O)N1CCC(C(=O)NCCCN2CCN(c3ccccc3F)CC2)CC1,68.7*,-17.9,?,17.7,86.4*,?,?
Cc1c(C(=O)NC(C)c2ccccc2)sc2ncnc(N(C)C3CCCCC3)c12 (stereo not given),0.4,4.5,.,.,.,.,.
CCOc1cccc(-c2c(C(=O)N/N=C(\C)c3cccs3)nnn2-c2nonc2N)c1,18.5,8.5,-4.9,2.0,15.6,-3.5%,-3.4%
Oc1ccc(Cl)cc1C=NCCc1ccccc1,43.4*,-16.3,10.5,-6.9,24.0,?,17.2%
Cc1ccc(N2C(=O)CS(=O)(=O)C23C(=O)N(Cc2ccccc2F)c2ccccc23)cc1Cl (stereo not given),0.8,-5.1,.,.,.,.,.
Cn1nnnc1Sc1ncnc2scc(-c3cccs3)c12,-0.5,30.8*,.,.,-5.8,-1.5%,-2.3%
O=C(Nc1nnc(S(=O)(=O)N2CCOCC2)s1)c1ccccc1F,1.2,7.6,-1.3,-9.3,-11.0,.,.
CC1(C(=O)NC2CCN(Cc3ccccc3)CC2)CCN1Cc1ccc(OC(F)(F)F)cc1 (stereo not given),.,.,-3.7,-22.8,.,.,.
O=C1C2CC=CCC2C(=O)N1c1ccc(N2CCN(c3ccccn3)CC2)c([N+](=O)[O-])c1 (stereo not given),26.4,-22.0,1.9,7.0,17.7,?,8.5%
CC(C)(C)OC(=O)N1CCN(C(=O)c2[nH]cnc2C(=O)NCc2ccccc2)CC1,0.1,-3.0,-3.5,-9.7,-3.1,-2.9%,-2.3%
Cc1nn2c(=O)cc(COC(=O)c3cccc(NC(=O)c4cccs4)c3)nc2s1,.,2.3,.,.,.,.,.
Cc1cc(NC(=O)CN2CCN(c3ccccn3)CC2)ccc1Br,37.3*,-19.2,7.1,-1.8,17.0,15.8µM*,16.9%
O=C(CCNS(=O)(=O)c1ccc2c(c1)CCN2C(=O)C1CC1)N1CCN(c2ccc(F)cc2)CC1,21.1,-5.0,.,.,.,.,.
COc1ccc(N2CCN(C(=O)CCNS(=O)(=O)c3ccc(C)cc3)CC2)cc1,-1.0,6.6,-6.5,0.2,11.6,.,.
COc1ccccc1C(=O)N(Cc1nc(-c2ccc(Cl)cc2)no1)C(C)C,51.4*,-17.1,2.6,-3.2,-4.8,-1.1%,18.9%
O=C(NC(=S)N1CCN(C/C=C/c2ccccc2)CC1)c1ccco1,48.0*,-17.9,-4.6,-14.7,9.2,1.5%,-2.1%
O=C(Cn1cncn1)N/N=C/c1cc([N+](=O)[O-])ccc1O,-0.1,-9.9,-10.2,-24.1,51.9*,2.5%,-14.5%
O=c1c2cc([N+](=O)[O-])ccc2nc(CN2CCN(c3ccccn3)CC2)n1-c1ccccc1F,27.5,-20.9,0.5,-2.8,-23.6,13.3%,7.6%
COc1cc(C(=O)Nc2ccccc2N2CCCCC2)cc(OC)c1OC,-1.4,-9.4,-2.1,-2.3,-0.4,.,.
Cc1onc(-c2ccccc2Cl)c1C(=O)Nc1sc2c(c1C#N)CCC2,-0.4,9.8,-0.2,3.5,-10.5,.,.
O=C(CCCn1c(=O)[nH]c2ccsc2c1=O)N1CCN(Cc2ccc3c(c2)OCO3)CC1,.,-5.9,-2.9,-19.4,.,-1.3%,10.1%
Clc1ncc(CN2CCN(c3ccccc3)CC2)s1,74.7*,-26.0,47.5*,8.6,83.7*,?,5.01µM*
CN(C(=O)CSc1nnc(-c2ccccc2)n1C)C1CCS(=O)(=O)C1 (stereo not given),-0.6,3.7,-1.5,0.3,8.7,.,.
SMILES,D2 ag-1,D2 PAM-1,D2 ag-2,D2 PAM-2,D2 antagonist,D3 arrestin ag,D2 ag-3
Cc1ccccc1OCCC(=O)OCC(=O)NNC(=O)c1cccs1,.,.,5.6,-3.6,.,-5.4%,4.4%
CSCCC(=O)N1CC[C@@H](N2CCN(c3ccccc3F)CC2)[C@H](O)C1,29.9,3.7,10.6,7.7,44.6*,21.7%,?
CC(C)c1ccc(S(=O)(=O)N2CCC(n3c(C(F)(F)F)nc4cccnc43)CC2)cc1,0.2,9.8,.,.,.,.,.
CCCCNc1nc(CC(C)=O)ns1,50.2*,-18.4,-3.7,2.1,30.2*,-6.9%,-1.6%
Cc1ccccc1NC(=O)COc1coc(CN2CCN(Cc3ccccc3)CC2)cc1=O,73.6*,-33.5,0.8,-13.3,-3.8,-31.7%,-3.1%
CCN(CC)c1ccc(CN(C(=O)Cc2coc3ccc(C)cc23)C2CCS(=O)(=O)C2)cc1 (stereo not given),-0.7,6.6,.,.,.,.,.
COc1ccc(C2=CC(=O)C[C@H](c3ccc(OC)c(OC)c3)C2)cn1,0.7,-2.9,1.0,-4.6,-10.9,2.2%,4.2%
O=c1c2ccccc2nc(SCc2ccc([N+](=O)[O-])cc2)n1-c1ccccc1,.,-4.0,2.8,-5.3,-2.7,.,.
CCOc1ccc(-n2c(SCc3ccccc3)nc3c([nH]c4ccccc43)c2=O)cc1,0.0,0.9,.,.,.,.,.
CCOC(=O)C1=C(CSc2nc(CC)c(C)cc2C#N)OC(N)=C(C#N)C1c1ccc(OC)cc1 (stereo not given),2.8,-1.3,-1.6,2.0,13.3,9.8%,1.7%
CC(=O)Nc1ccc(NS(=O)(=O)c2ccc(C)cc2)cc1[N+](=O)[O-],-0.6,0.0,-0.6,-7.0,-2.7,.,.
CCOC(=O)CC(NS(=O)(=O)c1cc(-c2cc(C)no2)ccc1C)c1ccc(C)cc1 (stereo not given),0.1,-5.3,.,.,.,.,.
COc1cccc2c1cc1c(=O)n(CC(=O)N3CCC(C)CC3)nc(C)n12,.,-8.9,?,12.5,.,-4.3%,?
COc1ccc([C@H]2CC(=O)C=C(c3ccc4cc[nH]c4c3)C2)cc1,-1.2,-4.0,-1.7,-2.9,0.1,2.3%,-2.4%
CCCc1ccc(OCC(O)CN2CCN(c3ccccc3)CC2)cc1 (stereo not given),61.5*,-26.2,?,-6.7,68.7*,-5.5%,?
COc1ccc(C2C(C(=O)O)CCC(=O)N2c2ccc(OC)cc2)cc1 (stereo not given),0.0,3.5,-2.1,-7.3,17.6,.,.
CN(C(=O)c1ccccc1C(=O)OCC(=O)c1ccc(F)cc1)c1ccccc1,0.0,-8.2,-3.1,-8.0,23.2,-4.4%,0.4%
